Source: PubChem BioAssay (several laboratories)
SKKanGAS inh = inhibitors of SKKanGAS S. pyogenes growth in kanamycin (SK-promoter or general growth effect) | inhibition, % at 7.5 µM | BacTiter-Glo, 6 h | actives 1.3% (n = 300,000) | AID 1662;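 active means mean replicate score, as percent of positive control median, at least 50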;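 further: strain carries kanamycin resistance gene driven by streptokinase promoter and grows in 40 µg/ml kanamycin; loss of luminescence reflects streptokinase promoter inhibition or plain growth inhibition; 0% = median of DMSO wells and 100% = positive control at its reference dose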
tim23-1 inh = tim23-1 yeast growth inhibition; S. cerevisiae tim23-1 growth, BacTiter-Glo luminescence, 24 h; inhibition, % at 20 µM; actives 1.3% (n = 330,000); AID 463212;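 active means growth inhibition of the mutant yeast at or above 50%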;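 further: temperature-sensitive mutant grown at 25 °C; plate controls were DMSO-treated mutant yeast for no effect and medium wells lacking yeast for full effect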
tim10-1 inh = tim10-1 yeast growth inhibition | AID 463190 | S. cerevisiae tim10-1 ts strain growth, BacTiter-Glo, 24 h | actives 2.2% (n = 330,000) | inhibition, % at 20 µM;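 active means inhibition of at least 40%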;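 further: mutant grown at 25 °C; 0% = DMSO wells with yeast and 100% = wells holding no yeast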
TIM10 inh = growth inhibitors of TIM10 yeast strain. S. cerevisiae TIM10 strain growth, BacTiter-Glo luminescence, 24 h. inhibition, % at 10 µM. AID 463195. actives 1.4% (n = 330,000);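 active means inhibition of 40% or more at the single tested concentration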;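 further: wild-type TIM10 isogenic control strain grown at permissive 25 °C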
NALP1 yeast inh = inhibitors of NALP1 inflammasome in yeast; S. cerevisiae NALP1/ASC/caspase-1 growth, X-gal OD620, 72 h; actives 0.61% (n = 280,000); inhibition, % at 10 µM; AID 2071; in the data active means inhibition mostly above about 24%, no sharp cut-off; inactive means mostly below about 32%
PfHsp90 yeast 2 = reduces growth (ATP signal) of yeast expressing P. falciparum Hsp90 | AID 504621 | actives 0.32% (n = 310,000) | S. cerevisiae expressing PfHsp90, BacTiter-Glo ATP, 48 h; yeast lacking PDR1 and PDR3 efflux regulators | inhibition, % at 9.4 µM;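 active means every replicate shows inhibition above about 80%, whatever the replicate mean, limit read from the data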;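 further: 0% = DMSO neutral controls and 100% = 20 µM radicicol positive controls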
tim10-1 confirm = tim10-1 yeast growth inhibition, confirmed; shares compounds with tim10-1 inh; S. cerevisiae tim10-1 ts strain growth, BacTiter-Glo, 24 h; inhibition, % at 20 µM; actives 56% (n = 7,400);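 active means inhibition of yeast growth at or above a set limit in either of two repeat tests at 20 µM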;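 further: tim10-1 mutant grown at permissive 25 °C to find synthetic lethal compounds; 0% = DMSO yeast wells and 100% = medium wells without yeast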
TIM10 conf = confirmation of TIM10 yeast growth inhibitors; shares compounds with TIM10 inh; S. cerevisiae tim10 strain growth, BacTiter-Glo luminescence, 24 h; inhibition, % at 10 µM; actives 63% (n = 4,600);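 active means inhibition of yeast growth at or above a set limit in either of two replicates at 10 µM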;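 further: this counterscreen used the strain with wild-type TIM10; 0% = yeast with DMSO and 100% = medium wells lacking yeast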
tim23-1 confirm = tim23-1 yeast growth inhibition, confirmed; AID 463218; S. cerevisiae tim23-1 growth, BacTiter-Glo luminescence, 24 h; shares compounds with tim23-1 inh; actives 83% (n = 4,400); inhibition, % at 20 µM;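 active means inhibition above about 39% in either of two replicate wells at 20 µM, limit read from the data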;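 further: temperature-sensitive tim23-1 mutant grown at 25 °C; 0% = DMSO wells with yeast and 100% = medium wells without yeast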
Starred values were filed as active, the others as inactive; x = no result shown. Sampled rows, rich in hits. Any-hit rate of the full collection: about 4.8%.

SMILES	SKKanGAS inh	tim23-1 inh	tim10-1 inh	TIM10 inh	NALP1 yeast inh	PfHsp90 yeast 2	tim10-1 confirm	TIM10 conf	tim23-1 confirm
CC(C)(C)S(=O)(=O)N1C[C@@H]2CC/C=C\C/C=C\2[C@H]1CCO	x	x	x	x	x	34	x	x	x
COc1ccc(CCNc2oc(-c3ccco3)nc2C#N)cc1	0	64*	42*	52*	9	-13	-5	37*	68*
CCc1c(C)c(C#N)c2nc3ccccc3n2c1NCCOC	3	33	34	6	21	4	x	x	x
Cc1cccc(NC(=S)NNC(=O)COc2ccc(Cl)cc2Cl)c1	0	52*	46*	43*	-11	-22	32*	0	42*
N#Cc1cc(N)ccc1Sc1ccc(Cl)cc1	0	69*	55*	4	-1	-16	31*	x	48*
CCCC(=O)c1ccc(N2CCN(C(=O)c3ccccc3Br)CC2)c(F)c1	8	52*	46*	28	4	-13	38*	x	47*
Cc1ccc(S(=O)(=O)Nc2ccccc2/C=N/c2nc3ccccc3n2C(C)C)cc1	x	x	x	x	27	-17	x	x	x
COC(=O)/C=C/c1ccc(OC(=O)OC)c(OC(=O)OC)c1	-2	x	x	x	17	4	x	x	x
CCN(CC)C1CC(=O)N(c2cccc(C)c2)C1=O (stereo not given)	-3	54*	59*	30	90*	x	56*	x	66*
O=C(c1ccccn1)c1conc1C(=O)c1ccc(Br)cc1	3	78*	69*	72*	0	10	73*	63*	87*
CC1=NN(c2cccc(C(=O)O)c2)C(=O)/C1=C\C=C/c1ccccc1	-1	53*	43*	47*	39	x	47*	42*	62*
CCOC(=O)c1nnn(-c2nonc2N)c1-c1ccc(OCC)cc1	-2	27	22	12	x	x	x	x	x
COc1ccccc1NC(=O)COc1cc(Br)c(CNCCCN2CCOCC2)cc1OC	2	0	-1	-2	13	10	x	x	x
CC(C)C1C(c2ccccc2)NC(c2ccccc2)CC1(O)c1ccc(F)cc1 (stereo not given)	6	13	13	18	14	-8	x	x	x
